Inhibition data for 39 molecules are collected here from PubChem BioAssay.

Calls of active or inactive are those of the source. No rule for the calls is given here.

The target in this assay is Pantothenate synthetase (Mycobacterium tuberculosis (strain ATCC 25618 / H37Rv)) (UniProt P9WIL5). The assay can be described thus: Coupled enzyme confirmation of inhibitors against recombinant Mtb PanC (AID 375).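 Also: 0% = full reaction with vehicle and 100% = no enzyme background.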 As to conditions: coupled enzyme assay; at 10 µM, hits give high values.
Sequence of Pantothenate synthetase (Mycobacterium tuberculosis (strain ATCC 25618 / H37Rv)) (P9WIL5 whole entry, looked up): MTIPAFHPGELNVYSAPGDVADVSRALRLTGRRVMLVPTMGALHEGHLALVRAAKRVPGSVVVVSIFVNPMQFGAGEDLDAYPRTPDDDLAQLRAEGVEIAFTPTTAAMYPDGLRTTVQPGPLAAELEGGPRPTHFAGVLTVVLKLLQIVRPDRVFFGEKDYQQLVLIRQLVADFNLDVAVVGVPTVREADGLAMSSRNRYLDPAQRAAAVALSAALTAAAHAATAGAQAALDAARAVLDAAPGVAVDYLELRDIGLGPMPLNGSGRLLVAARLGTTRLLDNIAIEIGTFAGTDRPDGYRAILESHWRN
By inhibition is commonly meant the drop in the measured response relative to a control, in per cent. `Cc1cccc(-c2nc(CN3CCCC(C(=O)NC4CCCC4)C3)c(C)o2)c1` (centres undefined): the inhibition is 0% (inactive).

On to `Cn1c(=O)[nH]c(=O)c2c1nc(NC1CCCCC1)n2CC(=O)NC1CCCCC1`, for which the inhibition is 0% (inactive). As to `O=C(COC(=O)c1ccc(Br)o1)Nc1ccc(S(=O)(=O)N2CCCC2)cc1`, the inhibition was 5% (inactive). For the molecule `O=C(COc1ccccc1Cl)NCCCN1CCOCC1`, the inhibition was 0% (inactive).

As to `COc1ccc(/C(O)=C2/C(=O)C(=O)N(Cc3cccnc3)C2c2ccncc2)cc1F` (centres undefined), the inhibition was 4% (inactive). Consider `CCn1c(COc2cccc3ccccc23)nnc1SCC(N)=O`, for which the inhibition was 9% (inactive). Turning to `O=c1[nH]c2cc3c(cc2cc1C(c1nnnn1C1CCCCC1)N1CCSCC1)OCCO3` (centres undefined), the inhibition was 4% (inactive). Consider `CC1CNCCN1S(=O)(=O)c1cccc2cnccc12` (centres undefined), for which the inhibition is 5% (inactive).

Regarding `CCOC(=O)C1CCCN(C(=O)c2cn(C)c(=O)c3cc(OC)c(OC)cc23)C1` (centres undefined), the inhibition was 0% (inactive). As to `COc1nc(OC)nc(N2CCC(C(=O)NC3CCCCCC3)CC2)n1`, the inhibition was 11% (inactive). In the case of `CCOC(=O)c1ccccc1NC(=O)c1ccc(NS(C)(=O)=O)cc1` it was 0% (inactive). In the case of `Cc1onc(-c2ccccc2)c1C(=O)NCCN1CCOCC1` it was 3% (inactive). In the case of `CCOC(=O)c1[nH]c(C)c(C(=O)N(C)C)c1C` it was 0% (inactive); in that of `O=C(NCC1CCCO1)C1CCN(S(=O)(=O)c2cccc3cccnc23)CC1` (centres undefined), 0% (inactive). Take `O=C(NCc1cccs1)C1CCCN(c2ncccn2)C1` (centres undefined): the inhibition is 0% (inactive). In the case of `CC1=C(C(=O)N2CCOCC2)C(c2ccsc2)C2=C(CCCC2=O)N1` (centres undefined) it was 0% (inactive); in that of `CCOC(=O)C1CCCN(C(=O)CNS(=O)(=O)c2ccc(Br)s2)C1` (centres undefined), 8% (inactive); in that of `COC(=O)c1cc(Br)c(=O)n(Cc2cccnc2)c1`, 9% (inactive). For the molecule `Cc1ccc(S(=O)(=O)Nc2cc(C(=O)O)ccc2N2CCCCC2)cc1`, the inhibition was 0% (inactive). In the case of `Cc1cc(N2CCC3(CC2)OCCO3)n2nc(C)c(-c3ccc(Cl)cc3)c2n1` it was 8% (inactive); in that of `Cn1cccc1Cc1nnc(SCC(N)=O)n1-c1ccc(F)cc1`, 0% (inactive).

For the molecule `COc1ccc(NC(=O)Nc2ccccc2C)c(OC)c1`, the inhibition is 0% (inactive). Regarding `Cc1cc(=O)oc(C)c1C(=O)O`, the inhibition was 0% (inactive). On to `CN=C1CC(C)(C)CC(=O)/C1=C(/O)CCC(=O)NC`, for which the inhibition is 0% (inactive). On to `COCCNC(=O)CN1CCN(Cc2cccc(Cl)c2)C1=O`, for which the inhibition was 0% (inactive).

`O=C(Nc1cccc2ccccc12)c1ccc(Br)o1`: the inhibition was 0% (inactive). In the case of `CCOC(=O)CSC1=C(C#N)C(=O)NC2(CCCCC2)S1` it was 3% (inactive); in that of `CC(C)Cn1c(=O)c(C(=O)Nc2ccccc2S(N)(=O)=O)c(O)c2ccccc21`, 0% (inactive); in that of `CCCC(=O)Nc1ccccc1NC(=O)CN(C)S(=O)(=O)c1ccc(C)cc1`, 2% (inactive). `CC(C)(C)OC(=O)NC(CCNC=C1C(=O)OC(C)(C)OC1=O)C(=O)O` (centres undefined): the inhibition is 4% (inactive). As for `CC(C)c1cc(C(=O)Nc2cccnc2)no1`, the figure is 3% (inactive); as for `CCOc1cccc(-c2nnc3n2N=C(c2cc(OC)ccc2OC)CS3)c1`, 8% (inactive). As for `CCOC(=O)C1/C(=N\O)CC(C)(O)C(C(=O)OCC)C1c1ccc(N(C)C)cc1` (centres undefined), the figure is 0% (inactive); as for `CN(C)[C@@H]1C(=O)C(C(N)=O)=C(O)[C@@]2(O)C(=O)C3=C(O)c4c(O)ccc(Cl)c4[C@@H](O)[C@H]3C[C@@H]12`, 0% (inactive). As for `COc1ccc(-n2ncc3c(NCc4cccs4)ncnc32)cc1`, the figure is 0% (inactive). As for `Cc1ccc(S(=O)(=O)n2nc(OC(=O)c3ccco3)cc2N)cc1`, the inhibition is 2% (inactive).

With `CCN1CCN(c2ncc(C(=O)N3CCN(c4ccccc4OC)CC3)c3ccccc23)CC1`, the inhibition was 3% (inactive).

For `O=C(OCc1cccs1)c1ccccc1NS(=O)(=O)c1ccc2c(c1)OCCO2`, the inhibition was 0% (inactive).

For the molecule `O=C(Nn1c(C2CC2)nc2ccccc2c1=O)c1ccco1`, the inhibition was 0% (inactive).
